Inconclusive results are not listed. Active and inactive are the calls of the source. Unless noted, calls follow the shape of the dose curve; as a rule, active = well fitted curve in the direction sought with a large enough effect; inconclusive = small, poorly fitted or top-dose-only effect, or another doubt; inactive = no such curve, though single readings can be large; an effect the other way counts as inactive or inconclusive.

24 compounds from PubChem BioAssay (NCATS) can be followed below.

Test [1] addresses Cytochrome P450 3A4 (Homo sapiens) (UniProt P08684). In words: qHTS Assay for Activators of Cytochrome P450 3A4 (AID 885). Also: nearly all actives have a fitted effect of over 65% in size. The method, boiled down:
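Quantitative HTS format: compounds preincubated with 20nM human CYP3A4 and Luciferin-PPXE substrate at KM, reaction started by NADPH regeneration, stopped after 60 min, luciferase luminescence read 20 min later.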
(In general: Quantitative high-throughput screening tests each substance at several concentrations.)

A short description of test [2]: Confirmation and Secondary Assay for Modulators of Hemoglobin Beta Chain Splicing at IVS2 654 locus (AID 910).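 Also: HeLa cells stably carrying EGFP split by mutant beta-globin IVS2-654 intron; % of control where 0% means no effect.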 The method, boiled down:
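HeLa cells stably expressing EGFP interrupted by β-globin IVS2-654 intron, seeded overnight in Opti-MEM/2% FCS, then treated 2 days at 37 °C. Restored splicing read as total peak GFP intensity per well by laser scanning cytometry (488 nm excitation, 500–520 nm emission); 500 nM antisense PNA as control.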

Test [3] can be described thus: Confirmation and Secondary Assay for Modulators of Hemoglobin Beta Chain Splicing at IVS2 705 locus (AID 930).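 Also: HeLa cells stably expressing the EGFP-705 splicing reporter; % of control where 0% means no effect.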 In a few lines: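 Restored EGFP fluorescence after 2-day compound exposure reports splicing correction in IVS2-705 EGFP reporter HeLa cells; positive control was 500 nM splice-blocking PNA oligo. Signal measured as well total peak GFP intensity (488 nm excitation).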

Test [4] can be described thus: qHTS Assay for Lipid Storage Modulators (AID 1519; calls by dose curve; as to activity change, negative = inhibition: % is scaled to controls: 0 for no effect and ±100 for the full control effect). The conditions noted are these: Drosophila S3 cells, BODIPY lipid droplet/cell ratio, laser cytometry, cells loaded with oleic acid; for activity change, negative = inhibition: at 57.5 µM (top of the series). The method, boiled down:
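Cells seeded at 5,000 per well were treated with compounds over a concentration series and loaded with oleic acid (400 uM, as added). Lipid droplet fluorescence (488 nm excitation, 500-530 nm channel) was read by laser-scanning cytometry and normalized to 20 uM Triacsin C.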

The target of test [5] is Ubiquitin carboxyl-terminal hydrolase 1 (Homo sapiens) (UniProt O94782). In words: Inhibitors of USP1/UAF1: Pilot qHTS (AID 504865). Also: nearly all actives have a fitted effect of over 35% in size. Also: potency is read from the fitted curve at half-maximal effect.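 As to activity change, negative = inhibition: rhodamine fluorescence freed from ubiquitin-rhodamine substrate followed over time; top concentration of the series differs between compounds; % is scaled to controls: 0 for no effect and ±100 for the full control effect.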 The method, boiled down:
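Deubiquitinase activity followed as kinetic rhodamine fluorescence release from 150 nM Ub-Rho. 1 nM USP1/UAF1 with compound, after 15 min room-temperature preincubation, in HEPES pH 7.8 buffer containing TCEP, EDTA, BSA and Tween-20.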

Setting [6] is: measured here: cell count channel max response.
Setting [7] is: measured here: lipid channel max response.

Chain of Cytochrome P450 3A4 (Homo sapiens) (P08684 whole entry, looked up): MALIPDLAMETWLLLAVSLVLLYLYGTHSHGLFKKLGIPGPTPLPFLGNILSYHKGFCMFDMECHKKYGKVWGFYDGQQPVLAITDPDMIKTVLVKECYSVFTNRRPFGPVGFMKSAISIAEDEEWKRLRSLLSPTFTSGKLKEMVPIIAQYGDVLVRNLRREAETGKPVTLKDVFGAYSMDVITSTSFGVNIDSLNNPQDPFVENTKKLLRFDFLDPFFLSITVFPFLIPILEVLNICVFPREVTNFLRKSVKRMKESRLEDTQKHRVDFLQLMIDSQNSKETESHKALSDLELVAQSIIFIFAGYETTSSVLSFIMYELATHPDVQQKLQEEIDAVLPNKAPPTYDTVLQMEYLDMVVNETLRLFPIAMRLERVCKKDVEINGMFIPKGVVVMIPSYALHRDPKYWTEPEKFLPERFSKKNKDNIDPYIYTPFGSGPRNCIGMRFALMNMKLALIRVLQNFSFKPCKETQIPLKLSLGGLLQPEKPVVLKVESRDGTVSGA
Chain of Ubiquitin carboxyl-terminal hydrolase 1 (Homo sapiens) (O94782 whole entry, looked up): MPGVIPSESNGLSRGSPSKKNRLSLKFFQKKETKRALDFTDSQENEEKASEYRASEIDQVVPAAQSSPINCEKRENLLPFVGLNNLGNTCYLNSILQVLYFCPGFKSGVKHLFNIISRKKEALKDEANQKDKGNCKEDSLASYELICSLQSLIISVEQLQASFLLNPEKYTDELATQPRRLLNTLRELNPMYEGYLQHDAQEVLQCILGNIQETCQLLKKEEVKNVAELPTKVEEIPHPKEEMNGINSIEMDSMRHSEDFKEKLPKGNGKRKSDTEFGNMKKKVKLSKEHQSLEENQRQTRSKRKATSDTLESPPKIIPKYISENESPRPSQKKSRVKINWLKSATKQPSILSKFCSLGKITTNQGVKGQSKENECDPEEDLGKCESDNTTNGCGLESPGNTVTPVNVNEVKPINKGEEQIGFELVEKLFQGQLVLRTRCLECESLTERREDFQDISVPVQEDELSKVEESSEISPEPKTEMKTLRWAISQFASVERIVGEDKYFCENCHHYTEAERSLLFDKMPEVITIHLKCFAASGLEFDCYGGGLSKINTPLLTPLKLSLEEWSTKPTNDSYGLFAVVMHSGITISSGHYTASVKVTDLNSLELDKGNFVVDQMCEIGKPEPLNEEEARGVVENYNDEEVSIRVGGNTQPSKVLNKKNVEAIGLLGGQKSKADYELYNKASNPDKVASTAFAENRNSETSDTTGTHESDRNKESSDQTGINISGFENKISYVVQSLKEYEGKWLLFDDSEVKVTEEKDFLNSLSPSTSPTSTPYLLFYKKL

Take `COC1=CC(=O)C(C(=O)c2ccccc2)=CC1=O`: the Potency result in test [1], in test [2] and in test [3] was “inactive” in each case. The activity change, negative = inhibition in test [4] is 9.22% (inactive). In addition, the figures for the max response in test [4] (setting [6]) and in test [4] (setting [7]) were 13.1% and 25.8%, respectively. Further, the Potency in test [5] was 25.1 µM (active).

Take `CC(=O)OC1CC2C(C)(C)C(=O)[C@@H]3OC3[C@@]2(C)C2CC[C@]3(C)C(=CC(=O)OC3c3ccoc3)[C@]12C` (stereo partly drawn): the Potency entry in test [1], in test [2], in test [3] and in test [5] was “inactive” each time. Further, the activity change, negative = inhibition in test [4] is 2.11% (inactive). Also, the max response in test [4] (setting [6]) was found to be 18.2%; in test [4] (setting [7]), 25.7%.

In the case of `COc1cccc(O)c1O`, the Potency result in test [1], in test [2], in test [3] and in test [5] was “inactive” throughout. Moreover, the activity change, negative = inhibition in test [4] was 7.71% (inactive). For the same compound, the max response in test [4] (setting [6]) came out at 9.09%; in test [4] (setting [7]) it was 20.7%.

On to `COc1ccc(-c2cc(=O)c3c(O)c(OC)c(OC)c(OC)c3o2)cc1OC`, for which the Potency result in test [1], in test [2], in test [3] and in test [5] was “inactive” throughout. For the same compound, the activity change, negative = inhibition in test [4] was -11% (inactive). For the same compound, the figures for the max response in test [4] (setting [6]) and in test [4] (setting [7]) were -6.36% and -17.8%, respectively.

Take `CCOC(=O)c1c(C)cc(O)c(C=O)c1O`: the Potency entry in test [1], in test [2], in test [3] and in test [5] was “inactive” throughout. Also, in test [4], the activity change, negative = inhibition is 7.6% (inactive). The values for the max response in test [4] (setting [6]) and in test [4] (setting [7]) were -4.41% and 3.24%, respectively.

With `CC1(C)OC2CC3C4CC(F)C5=CC(=O)C=C[C@@]5(C)[C@@]4(F)C(O)C[C@@]3(C)[C@]2(C(=O)CO)O1` (stereo partly drawn), the Potency result in test [1], in test [2], in test [3] and in test [5] was “inactive” each time. The activity change, negative = inhibition in test [4] was 3.9% (inactive). Further, the max response is 10.6% in test [4] (setting [6]) and 16.5% in test [4] (setting [7]).

Take `COc1ccc(-c2coc3cc(OC(C)=O)cc(OC(C)=O)c3c2=O)cc1`: the Potency entry in test [1], in test [2], in test [3] and in test [5] was “inactive” throughout. Also, in test [4], the activity change, negative = inhibition is -2.95% (inactive). The max response in test [4] (setting [6]) is 3.34%; in test [4] (setting [7]), 2.84%.

Take `COC(=O)c1c(C)cc(OC)cc1O`: the Potency result in test [1], in test [2], in test [3] and in test [5] was “inactive” in each case. Further, the activity change, negative = inhibition in test [4] is 8.17% (inactive). In addition, the max response in test [4] (setting [6]) was determined as 10%; in test [4] (setting [7]), 23.5%.

`C=CC(C1=CC(=O)C=CC1=O)c1ccccc1` (stereo not drawn): the Potency result in test [1], in test [2], in test [3] and in test [5] was “inactive” in each case. In addition, the activity change, negative = inhibition in test [4] was 7.07% (inactive). Moreover, the max response in test [4] (setting [6]) is 8.2%; in test [4] (setting [7]), 16.8%.

As for `C=C1CCC(=O)C(C)CCC2C1CC2(C)C` (stereo not drawn), the Potency entry in test [1], in test [2], in test [3] and in test [5] was “inactive” each time. Further, the activity change, negative = inhibition in test [4] is 1.2% (inactive). Moreover, the max response amounted to 13.1% in test [4] (setting [6]) and 14.5% in test [4] (setting [7]).

For `C[C@@H]1CCC2[C@](C)(CO)C(O)CC[C@@]2(C)[C@@]12CC[C@](CO)(CCO)O2` (stereo partly drawn), the Potency result in test [1], in test [2], in test [3] and in test [5] was “inactive” in each case. The activity change, negative = inhibition in test [4] was 5.37% (inactive). In addition, the figures for the max response in test [4] (setting [6]) and in test [4] (setting [7]) were 11.4% and 17.7%, respectively.

Regarding `CO[C@]12CC(COC(=O)c3cncc(Br)c3)CN(C)[C@@H]1Cc1cn(C)c3cccc2c13` (stereo partly drawn), the Potency entry in test [1], in test [2], in test [3] and in test [5] was “inactive” throughout. Further, the activity change, negative = inhibition in test [4] is 10.2% (inactive). The max response came out at 10.9% in test [4] (setting [6]) and 29% in test [4] (setting [7]).

Consider `S=c1ccss1`, for which the Potency entry in test [1], in test [2], in test [3] and in test [5] was “inactive” in each case. In addition, the activity change, negative = inhibition in test [4] was 7.62% (inactive). The max response worked out at 5.82% in test [4] (setting [6]) and 13.7% in test [4] (setting [7]).

On to `COc1c(O)cc2c(-c3ccccc3)cc(=O)oc2c1OC`, for which the Potency entry in test [1], in test [2], in test [3] and in test [5] was “inactive” throughout. The activity change, negative = inhibition in test [4] is 5.27% (inactive). Moreover, the max response in test [4] (setting [6]) is 6.33%; in test [4] (setting [7]), 14.2%.

With `COC(=O)/C(=C1\OC(=O)C(c2ccccc2)C1=O)c1ccccc1` (stereo not drawn), the Potency entry in test [1], in test [2], in test [3] and in test [5] was “inactive” each time. In test [4], the activity change, negative = inhibition is 5.87% (inactive). The max response in test [4] (setting [6]) stood at 11.1%; in test [4] (setting [7]), 17.7%.

For the compound `COc1ccc(-c2coc3c(O)c(OC)ccc3c2=O)cc1`, the Potency entry in test [1], in test [2], in test [3] and in test [5] was “inactive” in each case. The activity change, negative = inhibition in test [4] was 2.6% (inactive). The max response was determined as 25.3% in test [4] (setting [6]) and 28.5% in test [4] (setting [7]).

For the compound `O=C(NC1CCCCC1)NC1CCCCC1`, the Potency result in test [1], in test [2], in test [3] and in test [5] was “inactive” each time. In test [4], the activity change, negative = inhibition is 9.61% (inactive). The figures for the max response in test [4] (setting [6]) and in test [4] (setting [7]) were 16.8% and 30.7%, respectively.

For the compound `CC(=O)C1CCC2C3CC(C)C4=CC(=O)CC[C@@]4(C)C3C(O)C[C@@]12C` (stereo partly drawn), the Potency entry in test [1], in test [2], in test [3] and in test [5] was “inactive” throughout. Besides, the activity change, negative = inhibition in test [4] is 8.05% (inactive). Besides, the max response in test [4] (setting [6]) is 8.18%; in test [4] (setting [7]) it was 24.3%.

As for `CCOC(=O)C(Cc1ccc(O)cc1)NC(C)=O` (stereo not drawn), the Potency entry in test [1], in test [2], in test [3] and in test [5] was “inactive” each time. In addition, in test [4], the activity change, negative = inhibition is 7.38% (inactive). For the same compound, the max response worked out at 6.37% in test [4] (setting [6]) and 13.9% in test [4] (setting [7]).

Turning to `COc1ccc(C2CC(=O)c3ccc(OC)cc3O2)cc1` (stereo not drawn), the Potency result in test [1], in test [2], in test [3] and in test [5] was “inactive” in each case. The activity change, negative = inhibition in test [4] was 10.2% (inactive). For the same compound, the max response was determined as 32.1% in test [4] (setting [6]) and 45.7% in test [4] (setting [7]).

With `CC1(C)CC23C(=O)CCC(O)C2(C)CCC13` (stereo not drawn), the Potency result in test [1], in test [2], in test [3] and in test [5] was “inactive” each time. In test [4], the activity change, negative = inhibition is 0.112% (inactive). Besides, the max response in test [4] (setting [6]) was determined as 8.4%; in test [4] (setting [7]), 10.8%.

As to `CC(=O)OC1CC2C(C)(C)C=CC(=O)[C@@]2(C)C2CC[C@@]3(C)C(c4ccoc4)OC(=O)C4OC43[C@]12C` (stereo partly drawn), the Potency result in test [1], in test [2], in test [3] and in test [5] was “inactive” each time. Moreover, in test [4], the activity change, negative = inhibition is 5.35% (inactive). Moreover, the max response is -8.35% in test [4] (setting [6]) and -1.42% in test [4] (setting [7]).

On to `COC(=O)c1cc(OC)c(=O)c2c(OC)c(OC)ccc2c1`, for which the Potency result in test [1], in test [2], in test [3] and in test [5] was “inactive” in each case. The activity change, negative = inhibition in test [4] was 6.06% (inactive). The max response in test [4] (setting [6]) is -2.75%; in test [4] (setting [7]), 7.78%.

For the compound `COC(=O)C1OC(=O)C2O[C@@]23[C@]2(C)C(OC(C)=O)CC4C(C)(C)C(=O)CC[C@]4(C)C2CC[C@@]13C` (stereo partly drawn), the Potency result in test [1], in test [2], in test [3] and in test [5] was “inactive” in each case. In test [4], the activity change, negative = inhibition was -1.69% (inactive). The max response in test [4] (setting [6]) is -0.434%; in test [4] (setting [7]) it was 4.55%.
